Z-score data for 111 molecules are collected here from PubChem BioAssay AID488969 (Vanderbilt High Throughput Screening Facility, 2010).

Whole data set: some 110,000 compounds, median “z-score” near -0.1, cut for the highest 2% near 2. Shown is part of a subset that was picked to be rich in the highest values. The source made the active and inactive calls.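 Rule for the calls: active = z-score in the third read window above 3 or below -3; inactive = the rest.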

For this experiment, the target named is Metabotropic glutamate receptor 8 (Rattus norvegicus) (UniProt P70579). As to the kind of experiment: rat mGluR8 modulators via GIRK flux, primary screen, cell-based, thallium flux, HTS (AID 488969). To be noted: HEK293 rat mGluR8, GIRK (G protein-gated inwardly rectifying potassium channel) thallium flux, FluoZin2; at 10 µM; stronger effect = higher value; submaximal glutamate (EC20) added with thallium.
Chain of Metabotropic glutamate receptor 8 (Rattus norvegicus) (P70579 whole entry, looked up): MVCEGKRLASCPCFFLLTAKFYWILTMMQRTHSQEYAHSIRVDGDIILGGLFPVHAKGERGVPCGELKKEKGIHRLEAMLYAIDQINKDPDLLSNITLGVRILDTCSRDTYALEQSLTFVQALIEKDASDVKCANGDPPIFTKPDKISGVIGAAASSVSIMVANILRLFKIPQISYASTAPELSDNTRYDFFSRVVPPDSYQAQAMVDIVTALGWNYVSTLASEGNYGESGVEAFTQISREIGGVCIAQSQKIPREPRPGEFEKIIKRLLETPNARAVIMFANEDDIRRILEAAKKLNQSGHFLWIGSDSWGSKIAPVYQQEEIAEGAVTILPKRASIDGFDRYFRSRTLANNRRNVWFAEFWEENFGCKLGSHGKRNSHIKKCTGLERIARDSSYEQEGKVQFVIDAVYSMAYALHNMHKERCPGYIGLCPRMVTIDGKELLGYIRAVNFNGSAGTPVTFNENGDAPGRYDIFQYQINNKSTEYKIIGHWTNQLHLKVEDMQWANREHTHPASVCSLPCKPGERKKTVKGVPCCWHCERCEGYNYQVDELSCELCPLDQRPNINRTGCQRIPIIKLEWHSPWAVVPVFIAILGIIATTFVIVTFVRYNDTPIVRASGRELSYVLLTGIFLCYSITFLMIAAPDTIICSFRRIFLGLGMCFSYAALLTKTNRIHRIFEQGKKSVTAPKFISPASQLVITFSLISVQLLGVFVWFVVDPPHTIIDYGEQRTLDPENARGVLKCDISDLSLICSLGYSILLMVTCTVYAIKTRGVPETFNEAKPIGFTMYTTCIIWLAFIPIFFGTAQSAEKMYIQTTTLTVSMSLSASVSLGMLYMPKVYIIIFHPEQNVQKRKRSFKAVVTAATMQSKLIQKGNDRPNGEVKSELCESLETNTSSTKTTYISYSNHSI
`O=C(NC(=S)N1CCCCC1)c1cccs1` showed a z-score of 0.578. With `Cc1ccc(C2c3c(oc4ccc(Cl)cc4c3=O)C(=O)N2CCCN2CCOCC2)o1` (stereo unspecified) the figure was 3.95 (active); with `CCOC(=O)N1CCN(c2cc3[nH]c(=S)[nH]c3cc2F)CC1`, -0.482; with `O=C(Nc1ccccc1Br)C(=O)N1CCCC1`, -0.0281. The figure for `O=C(CCn1c(=O)c2ccccc2n(CC(=O)NC2CCCC2)c1=O)NCc1ccco1` is -0.258; for `N#CCCN(C(=O)CSc1nc(-c2ccccc2)cn1N)c1ccc(F)cc1` it is -0.2.

Molecule `O=C(Cc1ccccc1)Nc1c(C(=O)N2CCCCCC2)cnn1-c1ccccc1` displayed a z-score of -0.477. The figure for `CCOC(=O)C1CCCN(C(=O)Cn2sc3nc(C)cc(C)c3c2=O)C1` (stereo unspecified) is 2.2; for `O=C(COC(=O)c1cccc(N2C(=O)c3ccccc3C2=O)c1)Nc1ccccc1` it is 5.13 (active). For the molecule `COc1ccc(CCN2C(=O)CC(C(N)=O)SC2=Nc2ccccc2)cc1OC` (stereo unspecified), the z-score is 1.15. With `CCNC(=S)N(Cc1ccco1)Cc1cc2cc3c(cc2[nH]c1=O)OCCO3` the figure was 0.158.

As to `Fc1ccccc1CNC(=S)Nc1ccc(Cl)cc1`, the z-score was determined as 2.23. With `COc1ccc(NC(=O)COC(=O)C2CCCCC2)c([N+](=O)[O-])c1` the figure was 0.159; with `COc1ccccc1CNC(=O)CSc1ccc(Br)cc1`, 0.558; with `Cc1cc(N2CCN(c3ccccc3)CC2)nc(NCc2ccccc2)n1`, 3. The figure for `Cn1c(=O)cc(OCCCC(=O)Nc2ccc3c(c2)OCCO3)c2ccccc21` is -0.101; for `CC(C)COC(=O)CCNc1n[nH]c(=O)[nH]c1=O` it is 0.184; for `c1ccc(COc2ccc(OCCCCN3CCCC3)cc2)cc1` it is 0.565. For `Cc1ccc(S(=O)(=O)NC2(C(F)(F)F)C(=O)Nc3c2c(=O)n(C)c(=O)n3C)cc1` (stereo unspecified), the z-score is -0.423.

On to `CN(CCCC(=O)NCc1ccco1)S(=O)(=O)c1ccccc1`, for which the z-score came out at 2.39. The figure for `Cc1ccc(NC(=O)NC2CCN(S(=O)(=O)c3ccc(F)cc3)CC2)cc1` is 0.564. With `Cc1cccc(Oc2ncc(-c3ccc(Cl)cc3)cn2)c1` the figure was 0.0612; with `COc1ccc2c(c1)c1nc3ccccc3nc1n2CC(=O)OC(C)C`, 0.485.

On to `CCOC(=O)Cc1csc(NC(=O)c2ccc(Br)o2)n1`, for which the z-score was 0.017.

With `COc1cccc(CNC(=O)CN(c2cc(C)cc(C)c2)S(=O)(=O)c2c(C)noc2C)c1`, the z-score was determined as 2.13. On to `COC(=O)C1=C(C)N(CCc2ccccc2)C(=O)C1`, for which the z-score is -0.0388.

As to `CCc1nc2cc(Cl)c(Cl)cc2[nH]1`, the z-score stood at 2. The figure for `Cc1ccc(C)c(NC(=S)NC(NC(=O)/C=C/c2ccccc2)C(Cl)(Cl)Cl)c1` (stereo unspecified) is -0.264; for `CCOC(=O)C1C(=O)CC(C)(O)C(C(=O)OCC)C1c1ccc(OC)cc1` (stereo unspecified) it is -0.0838. The figure for `CSc1nc2nccc(-c3ccc(-c4ccccc4)cc3)n2n1` is -0.5; for `Cc1ccc(C)c(NC(=S)N=Nc2c(O)n(C)c3ccc(S(=O)(=O)N4CCOCC4)cc23)c1` it is 4.13 (active); for `CC(C)COP(=O)(c1ccc(N(C)C)cc1)C(O)c1ccccn1` (stereo unspecified) it is 0.147.

In turn, `O=C(NCc1cccs1)C1CCN(S(=O)(=O)c2cccs2)CC1` displayed a z-score of -0.232.

In turn, `COCc1cc(C)nc2sc(C(=O)N3CCCCC3)c(N)c12` had a z-score of 0.33. Turning to `Cc1ccc(C(=O)CC(=O)c2cc(Cl)ccc2O)cc1`, the z-score is 7.14 (active). With `Cc1ccc(NC(=O)CCn2cccc2)cc1Cl` the figure was -0.079; with `CC1CCc2nc(NC(=O)Nc3ccc4c(c3)OCO4)sc2C1` (stereo unspecified), -0.337; with `O=C1c2oc3ccc(Cl)cc3c(=O)c2C(c2ccco2)N1CCN1CCOCC1` (stereo unspecified), 0.841. The figure for `CC1=NN(C(=O)Cc2ccc(C)cc2)C(O)(c2cccnc2)C1` (stereo unspecified) is 0.145; for `Fc1cccc2sc(Nc3nc4ccccc4s3)nc12` it is 2.21. The figure for `Cc1ccc(NC(=O)CC(O)(C(F)(F)F)C(F)(F)F)cc1` is -0.185; for `COc1ccc(Nc2ncnc3c2cnn3Cc2ccccc2)cc1OC` it is -0.181; for `CCC(C)NC(=O)CSc1nc2c(sc(=S)n2Cc2ccco2)c(=O)n1-c1ccccc1` (stereo unspecified) it is 0.437.

As for `O=C1CC(c2ccc3c(c2)OCO3)c2cc3c(cc2N1)OCCO3` (stereo unspecified), the z-score was 0.0815. The figure for `CC(=O)C(/C=N/c1cc(-c2ccc(C)cc2)nn1-c1ccccc1)=C(\C)O` is -0.251; for `Cc1sc2ncnc(SCC(=O)NC(=O)NCc3ccco3)c2c1C` it is 2.66; for `CCOC(=O)N1CCC(N2C(=O)c3ccccc3C2Nc2ccccc2)CC1` (stereo unspecified) it is -0.126. With `CC(C)OP(=O)(OC(C)C)C1(O)C(=O)Nc2ccccc21` (stereo unspecified) the figure was -0.0437. The figure for `S=c1[nH]nc(COc2ccccc2)n1/N=C/c1cccs1` is 0.649. `O=C(O)c1cc2c(ccc3ccccc32)[nH]1` returned a z-score of -0.467. Turning to `O=C(CCn1c(=O)oc2ccccc21)N(Cc1ccccc1)c1ccccn1`, the z-score amounted to 0.207. As to `COc1ccc(C(=O)NC(=S)N(Cc2ccccc2)Cc2ccccc2)cc1`, the z-score was 16.8 (active).

The molecule `Cc1nn(CC(O)COc2ccc3c(c2)CCC3)c(C)c1C` (stereo unspecified) came in with a z-score of -0.0908. The figure for `Cc1cc(=O)oc(C)c1C(=O)OCC(=O)c1ccc2ccccc2c1` is -0.249; for `CC(=O)c1ccc(N2CCCC2)c(F)c1` it is 2.4. The figure for `O=C(c1ccc(CS(=O)(=O)c2ccccc2)o1)N1CCN(c2ncccn2)CC1` is -0.184; for `Cc1cccc(C)c1OCC(=O)NCc1nnc(SCC(=O)NC2CCCCC2C)n1C` (stereo unspecified) it is -0.0497; for `COc1ccc(NC(=S)Nc2cccc3cnccc23)cc1` it is -0.198. For `Cc1[nH]n2c(=O)c3c(nc2c1-c1ccccc1)CCC3`, the z-score is -1.66.

In turn, `O=C(c1cc(Cl)ccc1[N+](=O)[O-])n1cnc2ccccc21` gave a z-score of -0.721. `O=C(NCC(c1cccs1)N1CCOCC1)c1ccccc1NS(=O)(=O)c1ccc(Cl)c([N+](=O)[O-])c1` (stereo unspecified) came in with a z-score of -0.572. As for `Cc1ccnc(NC(=S)NC(=O)/C=C/c2ccccc2)c1`, the z-score was found to be -0.0726. Turning to `CCOCCCNc1nc2ccccc2[nH]1`, the z-score is -0.0367.

For the molecule `Cc1ccc(NC(=S)c2nc3ccccc3[nH]2)c(C)c1`, the z-score was 6.64 (active). In turn, `Cc1cc(N2CCOCC2)nc2ccccc12` had a z-score of -0.0968. The figure for `O=c1c2c(nc3c(-c4ccccc4)c[nH]n13)CCCC2` is 3.66 (active); for `CCOC(=O)N1CCC(NC(=O)C2CCN(c3ccc(N4CCOCC4)nn3)CC2)CC1` it is -0.202. The figure for `CC1(C)N=C(N)N=C(N)N1c1ccc(F)cc1F` is -0.421; for `N#CCSc1nc2ccc(N3CCCCC3)cc2c(=O)n1Cc1ccccc1` it is 0.65; for `CNC(=S)N/N=C(\C)c1ccc(C(C)(C)C)cc1` it is 2.03. With `COc1ccc2cc3cc(C(=O)Nc4cc(OC)c(OC)c(OC)c4)oc3nc2c1` the figure was -0.255. In the case of `C=CCn1c(SCC)nc2sc3c(c2c1=O)CCc1ccccc1-3`, the z-score is 0.571. The figure for `Cn1c(SCc2ccc(Br)cc2)nnc1-c1ccncc1` is -0.143; for `c1ccc(COc2cccc(CNn3cnnc3)c2)cc1` it is -0.177.

Turning to `O=c1oc2ccccc2cc1-c1csc(Nc2nc3c(F)cccc3s2)n1`, the z-score turned out to be 0.848. With `CCC(=O)Nc1cccc(NC(=S)NC(=O)c2ccc(Cl)cc2Cl)c1` the figure was 0.0528; with `NC(=S)N=Nc1c(O)n(Cc2ccc(Br)cc2)c2ccccc12`, -0.0836.

For the molecule `CCCNC(=O)C(NS(=O)(=O)c1cccc2nsnc12)c1ccccc1` (stereo unspecified), the z-score is -0.0978. The figure for `CSc1nc(N2CCOCC2)c2c(c1C#N)CCCCC2` is -0.315; for `Cc1nn2c3c(cnc2c1-c1ccccc1)C(=O)CCC3` it is -0.149. Turning to `Cc1ccc(/C=N/Nc2ncc(Cl)cc2Cl)s1`, the z-score amounted to 0.576. Regarding `Cc1cc(C)n(-c2ccc(Cl)c(C(=O)Nc3cc(C(F)(F)F)ccc3Cl)n2)n1`, the z-score was 0.25. With `CC(C)n1cc(NC(=O)c2cc(-c3ccccc3)on2)cn1` the figure was 16.8 (active); with `COc1ccc(-c2nc(C)ncc2-c2csc(C)n2)c(O)c1`, -0.348; with `CCCn1cc(NC(=O)C2CC(c3cccc(Br)c3)=NO2)cn1` (stereo unspecified), -0.352. The figure for `CCNC(=S)N/N=C(\C)c1cc2ccccc2o1` is 8.26 (active); for `Cc1ccc(C(=O)OCC(=O)N2CC(=O)Nc3ccccc32)s1` it is 0.331. With `Cc1cc(C(=O)N/N=C2\CCCC(C)C2)n[nH]1` (stereo unspecified) the figure was -0.208. Turning to `CCOc1ccc(NC(=O)CNC(=O)c2ccc(OC)c(OC)c2)cc1`, the z-score is -0.166. For the molecule `CC1CCCN(C(=O)CCCn2c(=S)[nH]c3ccccc3c2=O)C1` (stereo unspecified), the z-score is 4.5 (active). With `CCOc1ccc2nc(SCC(=O)c3ccccc3)sc2c1` the figure was 0.303; with `Cc1cc(C)nc(SCC(=O)NCc2ccco2)n1`, 0.232.

Regarding `CC(C)CCn1cnc2c(NCc3ccccc3)ncnc21`, the z-score was determined as 2.07. With `COc1ccc(C2C(C(=O)c3ccco3)=C(O)C(=O)N2CCOCCO)cc1OC` (stereo unspecified) the figure was -0.0423; with `COc1cc(NC(=O)c2ccc(C)cc2)c(OC)cc1NC(=O)CN1CCOCC1`, -0.672; with `OCCN(Cc1ccccc1)Cc1ccccc1Cl`, 0.0815.

Regarding `O=C(Cn1nnc(-c2ccccc2NC(=O)c2ccccc2)n1)Nc1ccc2c(c1)OCCO2`, the z-score is 0.418. As to `COc1ccccc1OC1=NS(=O)(=O)c2ccccc21`, the z-score was -0.276. With `CCOc1ccc(C(=O)Nc2ccc3c(c2)OCCO3)cc1OC` the figure was -0.705; with `O=C1c2cccc3cc(Br)cc(c23)C(=O)N1Nc1ccc(Br)cc1`, -0.252. The figure for `O=C(NC(=S)Nc1ccccc1)c1csnn1` is 12.4 (active). With `CCCN1CCC(NC(=O)Nc2ccc(OC)c(OC)c2)CC1` the figure was 0.00828; with `COc1ccc(OCC(=O)Nc2cc3oc4ccccc4c3cc2OC)cc1`, -0.347.

In the case of `Cc1cccc(CSCCNC(=O)Nc2ccccc2)c1`, the z-score was determined as -0.872. In the case of `COc1cc(NC(=O)c2cc3sccc3n2C)cc(OC)c1`, the z-score is -0.0259. The figure for `CCc1nnc(NC(=O)CSc2nc(-c3ccccc3)cc(-c3ccc(F)cc3)c2C#N)s1` is -0.163; for `Cc1cc(NC(=O)c2cc3ccccc3oc2=O)no1` it is 0.0723. Molecule `CC(C)CCN1C(=O)CCC1(C)C(=O)NC1CCCCCCC1` (stereo unspecified) came in with a z-score of -0.383.

Take `CC(C)C(=O)Nc1nnn(C)n1`: the z-score was 9.51 (active). The figure for `CC(=O)c1cccc(N(CC(=O)Nc2ccc(F)cc2)S(C)(=O)=O)c1` is 2.52; for `Cc1cc(C)cc(C(=O)NC(=S)Nc2ccc3c(c2)OCCO3)c1` it is -0.353.
